Results: the antibiotic and cytotoxicity screens of Wong et al. (2023)
Screen size: about 39,000 compounds; about 3,300 (8.5%) were called active. Only a selection was taken, and actives are over-represented in it overall.

What follows are compounds tested on HepG2 (assay: cytotoxicity call (relative viability < 0.9)). Details: 10 µM.
With `COc1ccc(S(=O)(=O)Nc2cccc3c2O[C@@H](CN(C)S(=O)(=O)c2ccccc2)[C@H](C)CN([C@H](C)CO)C3=O)cc1` the cytotoxicity call was “inactive”. `C[C@@H]1CCCCO[C@@H](CN(C)CC2CCCCC2)[C@@H](C)CN([C@@H](C)CO)C(=O)c2cc(NS(=O)(=O)c3ccc(F)cc3)ccc2O1` was tested, and the cytotoxicity call was “inactive”. `CCCC(=O)Nc1ccc(OCC(O)CNC(C)C)c(C(C)=O)c1.Cl` (stereo unspecified) was tested, and the cytotoxicity call was “inactive”. `NC(CC(=O)O)C(=O)O` (stereo unspecified) was tested, and the cytotoxicity call was “inactive”. In the case of `C[N+](C)(C)CCCCNC(=O)[C@@H]1C[C@@H]2C(=O)N[C@@H](CCCC[N+](C)(C)C)C(=O)N2[C@@H]1c1ccc(O)cc1`, the cytotoxicity call is reported as “inactive”. For `C[C@H]1CN([C@@H](C)CO)C(=O)c2cc(NS(=O)(=O)c3cccs3)ccc2O[C@@H]1CN(C)S(=O)(=O)c1ccccc1`, the cytotoxicity call was “inactive”. With `C[C@H](CO)N1C[C@H](C)[C@H](CN(C)C(=O)Nc2cccc3ccccc23)Oc2ccc(NC(=O)Cn3cnnn3)cc2CC1=O` the cytotoxicity call was “inactive”. For `CC(C)CC#Cc1ccc2c(c1)O[C@H](CN(C)C(=O)NC1CCCC1)[C@@H](C)CN([C@H](C)CO)S2(=O)=O`, the cytotoxicity call was “inactive”. With `COc1ccc(NC(=O)N(C)C[C@H]2OCCCC[C@H](C)Oc3ccc(NC(=O)NC4CCCCC4)cc3C(=O)N([C@H](C)CO)C[C@@H]2C)cc1` the cytotoxicity call was “inactive”. In the case of `C[C@H](NC(=O)C[C@H]1C[C@@H]2c3cc(NC(=O)Nc4ccc(C(F)(F)F)cc4)ccc3O[C@@H]2[C@H](CO)O1)c1ccccc1`, the cytotoxicity call is reported as “inactive”. In the case of `C[C@@H]1CCCCO[C@@H](CN(C)C(=O)Nc2ccc(C(F)(F)F)cc2)[C@@H](C)CN([C@H](C)CO)C(=O)c2cc(NS(=O)(=O)c3ccc(F)cc3)ccc2O1`, the cytotoxicity call is reported as “active”. `COc1ccc(NC(=O)Nc2ccc3c(c2)C(=O)N([C@H](C)CO)C[C@@H](C)[C@H](CN(C)S(=O)(=O)c2ccc(C)cc2)OCCCC[C@@H](C)O3)cc1` was tested, and the cytotoxicity call was “inactive”. In the case of `COc1ccc(CN(C)C[C@@H]2OCCCC[C@H](C)Oc3ccc(NC(=O)C4CCCCC4)cc3C(=O)N([C@@H](C)CO)C[C@H]2C)cc1`, the cytotoxicity call is reported as “active”. In the case of `CCNC(=O)N1CCN(CCO)CC1`, the cytotoxicity call is reported as “inactive”. `COc1ccc([C@@H]2CC=CC[C@H](C)Oc3ccccc3C(=O)N(C)[C@@H](Cc3ccccc3)C(=O)N2)c(OC)c1` was tested, and the cytotoxicity call was “inactive”. For `Cc1noc(C)c1S(=O)(=O)Nc1ccc2c(c1)C(=O)N([C@H](C)CO)C[C@H](C)[C@@H](CN(C)Cc1ccc3c(c1)OCO3)O2`, the cytotoxicity call was “inactive”. In the case of `C[C@@H]1CCCCO[C@@H](CN(C)S(C)(=O)=O)[C@@H](C)CN([C@@H](C)CO)C(=O)c2cc(NS(=O)(=O)c3ccc(F)cc3)ccc2O1`, the cytotoxicity call is reported as “inactive”. In the case of `COc1ccc(CN(C)C[C@@H]2Oc3c(NC(=O)Nc4cccc5ccccc45)cccc3C(=O)N([C@@H](C)CO)C[C@@H]2C)cc1`, the cytotoxicity call is reported as “inactive”. In the case of `CCOC(=O)c1cc2c(c(-c3cccc(C#CCN(C)C)c3)n1)[C@@H](CCO[Si](C)(C)C(C)(C)C)N([S@](=O)C(C)(C)C)C2`, the cytotoxicity call is reported as “active”. With `Cc1ccc(S(=O)(=O)Nc2cccc3c2O[C@H](CN(C)Cc2ccc(Cl)c(Cl)c2)[C@H](C)CN([C@H](C)CO)C3=O)cc1` the cytotoxicity call was “inactive”. With `C[C@@H]1CN([C@@H](C)CO)C(=O)Cc2cc(NC(=O)Cc3ccccc3)ccc2O[C@H]1CN(C)S(=O)(=O)c1cccs1` the cytotoxicity call was “inactive”. In the case of `C[C@@H]1CCCCO[C@H](CN(C)Cc2ccccc2)[C@H](C)CN([C@H](C)CO)C(=O)c2cc(NC(=O)Nc3ccc(F)cc3)ccc2O1`, the cytotoxicity call is reported as “inactive”. With `C[C@@H]1CN([C@@H](C)CO)C(=O)c2cccc(NS(=O)(=O)c3cn(C)cn3)c2O[C@@H]1CN(C)Cc1ccc(C(=O)Nc2ccccc2N)cc1` the cytotoxicity call was “inactive”. With `C[C@@H]1CN([C@H](C)CO)C(=O)c2cc(NC(=O)C3CCCCC3)ccc2O[C@@H](C)CCCCO[C@@H]1CN(C)Cc1ccc(C(=O)O)cc1` the cytotoxicity call was “inactive”. `C[C@H](CO)N1C[C@H](C)[C@@H](CN(C)S(=O)(=O)c2cn(C)cn2)Oc2ccc(NC(=O)c3ccncc3)cc2C1=O` was tested, and the cytotoxicity call was “inactive”. With `Cc1noc(C)c1NC(=O)N(C)C[C@H]1OCCCC[C@H](C)Oc2ccc(NC(=O)C3CCCCC3)cc2C(=O)N([C@H](C)CO)C[C@@H]1C` the cytotoxicity call was “inactive”. In the case of `CC(=O)OC[C@@H](OC(C)=O)[C@H](OC(C)=O)[C@H](OC(C)=O)[C@H](OC(C)=O)[C@@H](COC(C)=O)OC(C)=O`, the cytotoxicity call is reported as “inactive”. For `COc1ccc(S(=O)(=O)Nc2ccc3c(c2)C(=O)N([C@@H](C)CO)C[C@@H](C)[C@@H](CN(C)Cc2ccc(-c4ccccc4)cc2)O3)cc1`, the cytotoxicity call was “active”. With `C[C@@H]1CN([C@H](C)CO)C(=O)Cc2cc(NS(=O)(=O)c3ccc(Cl)cc3)ccc2O[C@@H]1CN(C)Cc1ccc(-c2ccccc2)cc1` the cytotoxicity call was “active”. With `C=CCOC(=O)[C@H]1[C@@H]2C(=O)O[C@@H](c3ccccc3)[C@@H](c3ccccc3)N2[C@@H](c2ccc(OCCOC(=O)[C@H]3C[C@H]4C(=O)N[C@@H](CC(C)C)C(=O)N4[C@H]3c3ccc(O)cc3)cc2)[C@]12C(=O)Nc1ccccc12` the cytotoxicity call was “inactive”. `C[C@@H]1CCCCO[C@@H](CN(C)Cc2ccc(C(F)(F)F)cc2)[C@@H](C)CN([C@@H](C)CO)C(=O)c2cc(NS(=O)(=O)c3ccccc3)ccc2O1` was tested, and the cytotoxicity call was “active”. In the case of `C[C@H]1CN([C@@H](C)CO)C(=O)c2cc(C3=CCCC3)cnc2O[C@@H]1CN(C)C(=O)Nc1ccc(C(F)(F)F)cc1`, the cytotoxicity call is reported as “inactive”. `C[C@@H]1CN([C@H](C)CO)C(=O)c2cc(NC(=O)c3ccccc3)ccc2O[C@@H](C)CCCCO[C@@H]1CN(C)CC1CCCCC1` was tested, and the cytotoxicity call was “inactive”. `Cc1noc(C)c1S(=O)(=O)Nc1ccc2c(c1)C(=O)N([C@@H](C)CO)C[C@@H](C)[C@@H](CN(C)C(=O)Nc1ccc(F)cc1)OCCCC[C@@H](C)O2` was tested, and the cytotoxicity call was “inactive”. In the case of `O=C1C(CCS(=O)c2ccccc2)C(=O)N(c2ccccc2)N1c1ccccc1` (stereo unspecified), the cytotoxicity call is reported as “inactive”. With `O=C(O)c1csc2c1CCCCC2` the cytotoxicity call was “inactive”. `C[C@@H]1CN([C@H](C)CO)C(=O)c2cc(NC(=O)Cc3ccccc3)ccc2O[C@H]1CN(C)S(=O)(=O)c1cccs1` was tested, and the cytotoxicity call was “inactive”. `C[C@@H]1CCCCO[C@@H](CN(C)C(=O)c2ccccc2)[C@@H](C)CN([C@H](C)CO)C(=O)c2cc(NC(=O)Nc3ccc(C(F)(F)F)cc3)ccc2O1` was tested, and the cytotoxicity call was “active”. With `CCn1nnc2c(SCC(N)=O)ncnc21` the cytotoxicity call was “inactive”. In the case of `CC(C)(C)OC(=O)C[C@H]1CC=CC[C@H](CC(=O)NCCO)C(=O)N[C@H](Cc2ccccc2)COC1=O`, the cytotoxicity call is reported as “inactive”. In the case of `C[C@H]1CN([C@@H](C)CO)C(=O)c2cccc(NC(=O)c3nc4ccccc4s3)c2O[C@H]1CN(C)Cc1ccc(C(=O)Nc2ccccc2N)cc1`, the cytotoxicity call is reported as “inactive”. With `Cc1ccc(Oc2ccc(CN)cc2)cc1` the cytotoxicity call was “active”. In the case of `C[C@H](CO)N1C[C@H](C)[C@@H](CN(C)Cc2ccc(C(F)(F)F)cc2)OCCCC[C@H](C)Oc2ccc(NC(=O)Nc3ccc4c(c3)OCO4)cc2C1=O`, the cytotoxicity call is reported as “inactive”. With `COc1ccc(NC(=O)Nc2ccc3c(c2)C(=O)N([C@H](C)CO)C[C@H](C)[C@@H](CN(C)C(=O)Nc2cccc4ccccc24)OCCCC[C@@H](C)O3)cc1` the cytotoxicity call was “inactive”. `C[C@@H]1CN([C@H](C)CO)C(=O)c2cc(NC(=O)Nc3ccc4c(c3)OCO4)ccc2O[C@H]1CN(C)Cc1ccc(-c2ccccc2)cc1` was tested, and the cytotoxicity call was “active”. In the case of `Cc1noc(C)c1NC(=O)Nc1ccc2c(c1)C(=O)N([C@H](C)CO)C[C@H](C)[C@H](CN(C)S(=O)(=O)c1cccs1)OCCCC[C@@H](C)O2`, the cytotoxicity call is reported as “inactive”. With `C[C@@H]1CN([C@@H](C)CO)S(=O)(=O)c2ccc(-c3cncnc3)cc2O[C@@H]1CN(C)C(=O)Cc1ccncc1` the cytotoxicity call was “inactive”. With `OC[C@H]1O[C@@H](O)[C@H](O)[C@@H](O)[C@H]1O` the cytotoxicity call was “inactive”. For `C[C@@H]1CN([C@H](C)CO)C(=O)c2cc(NS(C)(=O)=O)ccc2O[C@@H](C)CCCCO[C@H]1CN(C)Cc1ccc(Cl)c(Cl)c1`, the cytotoxicity call was “active”. In the case of `C[C@@H]1CN([C@H](C)CO)C(=O)c2cc(NS(=O)(=O)c3ccc(F)cc3)ccc2O[C@@H]1CN(C)Cc1ccc(-c2ccccc2)cc1`, the cytotoxicity call is reported as “active”. In the case of `C[C@H](CO)N1C[C@H](C)[C@@H](CN(C)C(=O)c2cccc(F)c2)Oc2cc(-c3ccncc3)ccc2S1(=O)=O`, the cytotoxicity call is reported as “inactive”. For `C[C@@H]1CCCCO[C@H](CN(C)S(=O)(=O)c2ccccc2)[C@H](C)CN([C@@H](C)CO)C(=O)c2cc(NS(=O)(=O)c3cn(C)cn3)ccc2O1`, the cytotoxicity call was “inactive”. For `C[C@H]1CN([C@@H](C)CO)C(=O)c2cc(NC(=O)Nc3ccc4c(c3)OCO4)ccc2O[C@H]1CN(C)Cc1ccc(Cl)c(Cl)c1`, the cytotoxicity call was “inactive”. For `Cc1ccc(S(=O)(=O)Nc2ccc3c(c2)C(=O)N([C@H](C)CO)C[C@@H](C)[C@H](CN(C)CC2CCCCC2)OCCCC[C@@H](C)O3)cc1`, the cytotoxicity call was “inactive”. With `C[C@@H]1CN([C@@H](C)CO)C(=O)c2cc(NC(=O)Nc3ccc(F)cc3)ccc2O[C@@H](C)CCCCO[C@@H]1CN(C)S(=O)(=O)c1ccc(Cl)cc1` the cytotoxicity call was “inactive”. In the case of `O=C(C[C@@H]1C[C@H]2c3cc(NC(=O)C4CCOCC4)ccc3O[C@H]2[C@H](CO)O1)NCc1ccc(Cl)cc1`, the cytotoxicity call is reported as “inactive”. With `CC(C)=CCC[C@@H](C)CCO` the cytotoxicity call was “inactive”. `C[C@@H]1CN([C@H](C)CO)C(=O)c2cc(NS(=O)(=O)c3ccccc3)ccc2O[C@@H](C)CCCCO[C@H]1CN(C)C(=O)Nc1ccc(C(F)(F)F)cc1` was tested, and the cytotoxicity call was “inactive”. `C[C@H]1CCCCO[C@H](CN(C)S(=O)(=O)c2ccc(Cl)cc2)[C@@H](C)CN([C@@H](C)CO)C(=O)c2cc(NC(=O)CCC(F)(F)F)ccc2O1` was tested, and the cytotoxicity call was “active”. `C[C@@H]1CN([C@H](C)CO)C(=O)c2cc(NC(=O)Nc3cccc4ccccc34)ccc2O[C@@H](C)CCCCO[C@@H]1CN(C)C(=O)C1CCCCC1` was tested, and the cytotoxicity call was “inactive”. With `COc1ccc(-c2cc(=O)c3ccccc3o2)cc1` the cytotoxicity call was “inactive”. In the case of `C[C@H](CO)N1C[C@H](C)[C@@H](CN(C)Cc2ccc(Cl)c(Cl)c2)OCCCC[C@H](C)Oc2ccc(NS(=O)(=O)c3ccccc3)cc2C1=O`, the cytotoxicity call is reported as “active”. In the case of `CC(C)N1C[C@H](C)[C@@H](CN(C)Cc2ccc(Oc3ccccc3)cc2)Oc2c(NC(=O)c3ccccc3)cccc2C1=O`, the cytotoxicity call is reported as “active”. In the case of `CN(C(=O)CN(CCO)CC(=O)N(C)C(C)(C)Cc1ccccc1)C(C)(C)Cc1ccccc1`, the cytotoxicity call is reported as “active”. `COc1ccc([C@@H]([C@H](Cc2ccccc2)OC(C)=O)N2C[C@@H](CC(=O)N(C)C)[C@H]3[C@@H]([C@@H]2Cc2ccccc2)N(C)O[C@@H]3c2ccccc2)cc1` was tested, and the cytotoxicity call was “active”. `CCCN(CCC)S(=O)(=O)c1ccc(C(=O)N(c2cccc(SC)c2)[C@H]2OC(=O)c3ccccc32)cc1` was tested, and the cytotoxicity call was “inactive”.
